# SIRT5 block: SIRT5 desuccinylase inhibitors, primary screen, biochemical, fluorescence imaging, single point, set 5 | inhibition, % at 15 µM | 1.1% of 330,000 active | Purified SirT5, succinyl-peptide AMC, trypsin-coupled fluorescence; in the data active = inhibition above about 15%
# FGF22 binding: binders of human FGF22 protein, primary screen, FGF22 synaptogenesis inhibitor project, biophysical, thermal shift, single point | Fibroblast growth factor 22 (Homo sapiens), Q9HCT0 | recombinant FGF22 thermal shift, SYPRO orange fluorescence; percent of sucrose octasulfate shift, DMSO zero | activity (Tm shift, normalised), % at 9.99 µM | 1.5% of 340,000 active;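 active = mean Tm shift, scaled 0 neutral to 100 positive control, at about 1.3% or above, every replicate too, limit read from the data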
# Target sequence (Q9HCT0 whole entry, looked up): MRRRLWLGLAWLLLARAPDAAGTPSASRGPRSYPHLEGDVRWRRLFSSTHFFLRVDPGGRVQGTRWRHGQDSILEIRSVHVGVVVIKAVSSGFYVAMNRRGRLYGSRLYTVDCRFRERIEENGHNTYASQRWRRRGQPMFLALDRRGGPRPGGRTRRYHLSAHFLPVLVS
# CDK5 inh: inhibitors of human CDK5/p35 kinase, primary screen, biochemical, single concentration; Cyclin-dependent kinase 5 (Homo sapiens) + Cyclin-dependent kinase 5 activator 1 (Homo …; Recombinant CDK5/p35, ADP-Glo luminescence, 60 min; inhibition, % at 10 µM; 0.01% of 330,000 active;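 active = highest replicate inhibition of at least 50% and at least 75% of replicates reaching 50%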;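 note: plate controls were DMSO neutral control for no effect and GW8510 at 10 µM for full effect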
# PglD inh: C. jejuni PglD acetyltransferase inhibitors, primary screen, biochemical, DTNB colorimetric, single point | inhibition, % at 12.5 µM | 0.098% of 360,000 active | purified PglD enzyme, DTNB colorimetric CoA detection; in the data active = inhibition above about 16%, passing the limit was not always enough
# dFosB activator: activators of delta FosB homodimer, primary screen, biochemical, fluorescence polarization, TAMRA-CDK5 oligo, single point; purified delta FosB; percent of positive-control signal above neutral wells; activation, % at 25 µM; 0.99% of 340,000 active; AID 493131, 2011;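 active = mean activation above about 17%, with every replicate also reaching it, limit read from the data, passing the limit was not always enough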
# Target sequence (P13346 whole entry, looked up): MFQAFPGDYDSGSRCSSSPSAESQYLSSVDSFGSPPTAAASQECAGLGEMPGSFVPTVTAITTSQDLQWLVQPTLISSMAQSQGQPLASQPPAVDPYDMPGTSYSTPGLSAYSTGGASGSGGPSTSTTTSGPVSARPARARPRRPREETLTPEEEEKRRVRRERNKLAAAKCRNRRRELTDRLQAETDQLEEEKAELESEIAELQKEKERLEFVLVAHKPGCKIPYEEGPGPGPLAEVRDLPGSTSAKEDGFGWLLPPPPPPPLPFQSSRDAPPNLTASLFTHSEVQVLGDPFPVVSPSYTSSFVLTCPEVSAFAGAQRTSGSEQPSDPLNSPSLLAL
# PvdQ acylase: P. aeruginosa PvdQ acylase inhibitors, primary screen, biochemical, fluorescence, plate reader and imaging, single point; purified PvdQ acylase; 0.063% of 340,000 active; inhibition, % at 10 µM; in the data active = inhibition above about 30%, passing the limit was not always enough;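 note: 0% = vehicle neutral wells and 100% = reference inhibitor wells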
# An asterisk follows results filed as active; nt = no result given. This is a sample that favours compounds with a hit; in the whole collection about 2.8% have one here.
SMILES,SIRT5 block,FGF22 binding,CDK5 inh,PglD inh,dFosB activator,PvdQ acylase
COC(=O)c1cc(-c2ccccc2)on1,nt,nt,1,0,6,-2
Cc1ccc(C(=O)N2CCN(C(=O)c3ccc(C)cc3)C2)cc1,-5,43*,0,8,-4,-3
CCC(C)(C)n1nnnc1C(c1cc2cc(C)ccc2[nH]c1=O)N1CCCc2ccccc21 (configuration not stated),17*,0,1,-5,-5,-10
NC(=O)NCC#Cc1ccc2c(c1)[C@]1(C(=O)N2)[C@H](c2ccc(OCCO)cc2)N2[C@H](c3ccccc3)[C@H](c3ccccc3)OC(=O)[C@H]2[C@@H]1C(=O)O,3,0,nt,nt,nt,nt
CCC(=O)N1C[C@H](C)[C@@H](OC)CN(C)C(=O)c2cc(NC(=O)C3CCCCC3)ccc2OC[C@@H]1C,-3,0,nt,2,nt,nt
COc1ccc(NC(=O)N(C)C[C@H]2Oc3c(NC(=O)c4nc5ccccc5s4)cccc3C(=O)N([C@@H](C)CO)C[C@@H]2C)cc1,-3,0,nt,2,nt,nt
CC(C)NC(=O)CSc1nc(N)c(NC(=O)c2ccccc2F)c(=O)[nH]1,-9,0,0,nt,-1,-12
CN(C)CCCN(C(=O)CCc1ccccc1)c1nc2ccc(F)cc2s1,nt,nt,1,nt,-19,-16
Fc1ccc(N2CCN(Cc3ccccn3)CC2)cc1,-4,44*,0,nt,3,-15
O=C(CN1CCCC1)OCCCc1ccccc1,1,44*,1,nt,4,-5
Cc1cc(C=O)c(C)n1-c1cc(C(=O)O)cc(C(=O)O)c1,20*,0,-1,nt,-10,-13
Cc1noc(C)c1NC(=O)N(C)C[C@@H]1Oc2ccc(N(C)C)cc2C(=O)N([C@H](C)CO)C[C@@H]1C,-2,-1,nt,0,nt,nt
O=C(COC(=O)CN1C(=O)C2CCCCC2C1=O)Nc1cc(S(=O)(=O)N2CCOCC2)ccc1Cl (configuration not stated),6,0,0,nt,-3,7
C[C@@H]1CCCCO[C@H](CN(C)S(C)(=O)=O)[C@H](C)CN([C@@H](C)CO)C(=O)c2cc(NS(=O)(=O)c3cn(C)cn3)ccc2O1,3,0,nt,1,nt,nt
O=C(Nc1cccc(NC(=O)c2ccco2)c1)c1cccc(Br)c1,nt,43*,-1,2,-16,-7
Cc1cc(OCC(=O)N2CCc3ccccc3C2)c(C)cc1Br,2,18*,-1,10,-23,-11
CN(C)c1ccc2c(c1)[C@@H]1C[C@H](CC(=O)NCc3ccccc3)O[C@@H](CO)[C@@H]1O2,8,0,nt,2,nt,nt
Cc1cc(=O)[nH]c(N/N=C/c2c(C)nn(-c3ccccc3)c2C)n1,-1,0,0,-4,1,7
COc1ccc(-c2nc3ccccc3nc2-c2ccccc2)cc1OC,17*,0,2,-1,-17,9
CCCN1C[C@H](C)[C@H](OC)CN(C)C(=O)c2cc(NS(C)(=O)=O)ccc2OC[C@@H]1C,nt,nt,nt,-1,nt,nt
O=C(c1cccs1)N1CCN(Cc2cccc([N+](=O)[O-])c2)CC1,-3,0,1,nt,2,-1
O=C(COc1ccc(Cc2ccccc2)cc1)c1ccc(F)cc1,16*,0,1,5,-3,-2
CC=Cc1ccc2n(c1=O)C[C@@H]1[C@@H](CO)[C@H](C(=O)NC3CCCC3)N(C(=O)C3CC3)[C@H]21 (mixture of isomers),-6,nt,nt,nt,nt,nt
O=S(=O)(c1ccc(F)cc1)N1CCCCN2[C@H](CO)[C@@H](c3ccc(-c4ccccc4F)cc3)[C@H]2C1,22*,0,nt,-3,nt,nt
Cn1c(SCC(=O)N/N=C/c2ccco2)nc2ccccc21,0,43*,0,3,-9,-4
SMILES,SIRT5 block,FGF22 binding,CDK5 inh,PglD inh,dFosB activator,PvdQ acylase
C[C@@H]1CN([C@H](C)CO)C(=O)c2cc(NC(=O)CCC(F)(F)F)ccc2O[C@H]1CN(C)Cc1ccc(Oc2ccccc2)cc1,27*,0,nt,11,nt,nt
CN1CCN(c2ccc(NC(=O)c3cc4ccccc4o3)cc2)CC1,-3,0,0,-3,-5,-3
CC(=O)Nc1ccc(-c2csc(NC(=O)CCCc3cccs3)n2)cc1,0,2.1*,0,-3,-5,-8
CN1C(=O)c2cc(NS(=O)(=O)c3ccc(Cl)cc3)ccc2OC[C@H]2O[C@@H](CC(=O)N3CCc4ccccc4C3)CC[C@@H]21,16*,nt,nt,1,nt,nt
C[C@@H]1CN([C@@H](C)CO)C(=O)c2cc(NC(=O)Cc3ccccc3)ccc2O[C@@H]1CN(C)Cc1ccncc1,3,0,nt,-4,nt,nt
O=C(NCCc1ccc(O)c(Br)c1)c1ccc(Br)o1,0,1.7*,nt,nt,nt,nt
O=C1c2cccc3c(N4CCCCC4)ccc(c23)C(=O)N1c1cccc(O)c1,-3,44*,-3,nt,-2,-1
C[C@@H](CO)NC(=O)c1nc[nH]c1C(=O)N[C@H](C)c1ccccc1,nt,43*,nt,2,nt,nt
Cn1cc([N+](=O)[O-])c(C(=O)Nc2ccc(-c3nc4ccccc4[nH]3)cc2)n1,-8,0,1,nt,-4,-2
CCOc1ccccc1N1CC(C(=O)Nc2c(C)n(C)n(-c3ccccc3)c2=O)CC1=O (configuration not stated),-4,43*,-1,nt,2,-16
COc1cc(NC(C)=O)ccc1-c1cc2ccccc2oc1=O,nt,0,1,nt,-10,-6
CCCNC(=O)[C@H]1[C@H](CO)[C@H]2Cn3c(ccc(-c4ccc(OC)cc4)c3=O)[C@H]2N1CCC,16*,0,nt,1,nt,nt

# Compound activity deposited in PubChem by Broad Institute.
